# From PubChem BioAssay
# This is a sample that favours compounds with a hit; in the whole collection about 21% have one here.
# ClpP mod: qHTS Assay for Activators of ClpP; ATP-dependent Clp protease proteolytic subunit (Bacillus subtilis (strain 168)), P80244; purified B. subtilis ClpP, FRET peptide cleavage, 20 min; 340,000 compounds, 1.9% hits; Potency, µM (top dose mostly 57.5 µM), for inactives: at the top dose activity change, negative = active; active means well fitted falling curve with a large enough effect; inconclusive means small, poorly fitted or top-dose-only effect; inactive means no such curve, though single readings can be large or run the other way; further: potency means the concentration at half of the fitted maximal effect; the source files actives as falling curves though it sought activators and does not explain the sign; nearly all actives have a fitted effect of over 65% in size
# Target sequence (P80244 whole entry, looked up): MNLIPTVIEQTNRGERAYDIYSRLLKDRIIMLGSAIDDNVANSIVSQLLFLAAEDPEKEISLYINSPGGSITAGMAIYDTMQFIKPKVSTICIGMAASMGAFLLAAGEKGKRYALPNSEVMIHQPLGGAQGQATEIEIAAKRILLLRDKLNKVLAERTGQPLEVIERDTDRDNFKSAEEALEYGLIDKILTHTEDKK
#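 Buffer: 100 mM Tris/HCl pH8, 100 mM KCl, 0.05% low protease BSA, 2.5% glycerol, 0.01% Tween-20. ClpP 10 microg/mL final; 20 min RT; delta FRET normalized to ADEP and DMSO controls.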
# DRD3 antagonist: qHTS of D3 Dopamine Receptor Antagonist: qHTS. 360,000 compounds, 2.5% hits. D(3) dopamine receptor (Homo sapiens), P35462. D3R cells, DiscoveRx beta-arrestin luminescence, antagonist mode; hits give low values. max response, negative = inhibition, %. AID 652054, 2013; in the data active means max response below about -50%; inconclusive means no clear call, values can overlap the other calls; further: on the % scale 0 is the no-effect control and ±100 the full control effect
# Target sequence (P35462 whole entry, looked up): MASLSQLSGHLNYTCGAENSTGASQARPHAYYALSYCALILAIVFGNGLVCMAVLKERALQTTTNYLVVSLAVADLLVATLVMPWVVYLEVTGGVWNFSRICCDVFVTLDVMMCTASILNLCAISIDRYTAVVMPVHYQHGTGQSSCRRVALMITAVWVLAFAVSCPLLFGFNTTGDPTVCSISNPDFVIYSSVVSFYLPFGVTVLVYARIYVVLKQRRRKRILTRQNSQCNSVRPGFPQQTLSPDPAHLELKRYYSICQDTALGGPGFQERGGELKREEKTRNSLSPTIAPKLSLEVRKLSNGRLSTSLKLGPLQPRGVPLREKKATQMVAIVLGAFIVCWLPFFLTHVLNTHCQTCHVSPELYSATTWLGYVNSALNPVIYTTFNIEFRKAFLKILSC
#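 Cells plated overnight at 1500 cells/well, then exposed to library compounds with dopamine controls for 90 minutes at 37 degrees C. DiscoveRx reagent added for 30–60 minutes at room temperature; luminescence read, quantitative HTS format.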
# DT40 TDP1 no CPT: qHTS for Inhibitors of human tyrosyl-DNA phosphodiesterase 1 (TDP1): qHTS in cells in absence of CPT. DT40 Tdp1-/- hTDP1 cells, no CPT, ATP luminescence, 48 h. Potency, µM (titrated, usually from 46.2 µM), for the others: at the highest dose activity change, negative = growth inhibition, most hits filed as inhibitors. 420,000 compounds, 15% hits; further: potency means the concentration at half of the fitted maximal effect; on the % scale 0 is the no-effect control and ±100 the full control effect; nearly all actives have a fitted effect of over 55% in size
#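 Growth kinetics read by CellTiter-Glo luminescence after ≥48 hr at 37 °C. Cells: DT40 Tdp1-/- stably carrying human TDP1, 400 per well, compound exposure in the absence of CPT (DMSO vehicle).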
# D3 ag: qHTS of D3 Dopamine Receptor Agonist: qHTS. D(3) dopamine receptor (Homo sapiens), P35462. 410,000 compounds, 0.58% hits. max activation, %. D3R DiscoveRx beta-arrestin cells, luminescence, 90 min; in the data active means max activation above about 30%; further: 0% is about no effect
#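 Agonist mode: compounds and dopamine controls were applied to plated cells for 90 min at 37 degrees C after an overnight attachment at 1500 cells/well. Luminescent read-out followed 30 - 60 minutes at room temperature with DiscoveRx detection reagent.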
# DT40 TDP1 CPT: qHTS for Inhibitors of human tyrosyl-DNA phosphodiesterase 1 (TDP1): qHTS in cells in presence of CPT. chicken DT40 Tdp1-/-;hTDP1 cells + 20 nM CPT, ATP luminescence, 48 h. Potency, µM (highest dose often 46.2 µM), for the others: at the top dose activity change, negative = growth inhibition, hits mostly inhibitors. 420,000 compounds, 12% hits. AID 686979, 2013; further: potency means the concentration at half of the fitted maximal effect; on the % scale 0 is the no-effect control and ±100 the full control effect; nearly all actives have a fitted effect of over 55% in size
#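 Chicken DT40 Tdp1-/- cells complemented with human TDP1, 400 cells/well, exposed to compounds plus 20 nM camptothecin for at least 48 h at 37 C; viability read as ATP content by CellTiter-Glo luminescence.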
# IL-1B inflam inh: qHTS for Inhibitors of Inflammasome Signaling: IL-1-beta AlphaLISA Primary Screen. THP-1 LPS/ATP IL-1B secretion, AlphaLISA, 16 h; hits give low values. activity change, % at 57.5 µM. 360,000 compounds, 4.7% hits. AID 743279, 2014; in the data active means activity change below about -50%; inconclusive means mostly about -30% to -49%; further: on the % scale 0 is the no-effect control and ±100 the full control effect
#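 THP-1 cells pretreated 1 hr with compounds (up to 57.5 uM final), then stimulated with LPS (250 ng/mL final) plus ATP (1.25 mM final); secreted IL-1B measured by AlphaLISA after 16 hr, decreased signal indicating inhibition.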
# Starred values were filed as active, the others as inactive; i = inactive; ? = inconclusive; · = no result given; [ ] = remark or other dose. Unless noted, the call rests on the fitted dose curve; in most records, active means well fitted inhibition curve with a large enough effect; inconclusive means small, poorly fitted or top-dose-only effect; inactive means flat fitted curve, though single readings scatter.
SMILES,ClpP mod,DRD3 antagonist,DT40 TDP1 no CPT,D3 ag,DT40 TDP1 CPT,IL-1B inflam inh
Brc1ccc(Br)c2cnccc12,-3.6%,-10.2,-15.5%,7.5,4.7%,13.8
CCOC(=O)c1c(N)n(-c2ccc(OCC)cc2)c2nc3ccccc3nc12,4.2%,·,·,-5.4,·,·
CC(=O)Nc1ccc(N(C(=O)CNC(=O)c2ccco2)C(C(=O)NC2CCCC2)c2ccco2)cc1 (configuration not stated),·,10.4,1.7%,-1.1,9.4%,3.2
Cc1noc(C)c1C(=O)N1CCC2(CCCN(Cc3nccs3)C2)CC1,·,·,-24.4%,·,-22.9%,·
O=C(CCS(=O)(=O)c1ccc(Cl)cc1)Nc1nc(-c2ccncc2)cs1,-2.3%,29.0,13µM*,3.4,16.4µM*,?
Cc1ccc(C(NC(=O)N2CCOCC2)C(Cl)Cl)cc1F (configuration not stated),-1.7%,-16.7,5.9%,-3.3,?,20.3
Cc1ccc2c(c1)S/C(=C/c1ccc[n+](C)c1)N2CCO,-0.2%,-13.6,2.59µM*,0.3,3.26µM*,?
Cc1cccc(N2CCN(C(=O)/C=C/c3cccs3)CC2C)c1 (configuration not stated),·,-17.2,14.6µM*,4.1,?,-11.4
COc1ccc(/C=C/C(=O)Nc2ccc(N3CCOCC3)cc2)cc1,1.2%,8.8,?,-1.8,5.1%,10.4
CCSC1(SCC)N=C(N)C2(C#N)C(c3ccccc3)NC3=C(CCC3)C12C#N (configuration not stated),-1.7%,3.9,-23.1%,-2.6,-2.9%,-16.8
CCCCN1C(=O)C(O)(CC(=O)c2ccco2)c2cc(Br)ccc21 (configuration not stated),0.9%,-4.9,4.11µM*,-2.0,2.59µM*,81.3
CCn1c(SCC(=O)N(C)C)nc2cc(S(=O)(=O)N3CCOCC3)ccc21,-0.5%,3.3,-8.1%,2.6,-9.9%,-1.5
CC1(C)Cc2c(cnn2-c2ccccc2)C(NC(=O)CCN2CCCCO2)C1 (configuration not stated),-0.8%,3.2,9.9%,6.6,-6.2%,-11.8
CC(=O)NC(Cc1ccc(O)cc1)C(=O)NCC(N)C(=O)c1ccccc1 (configuration not stated),-1.1%,·,?,·,?,·
CCOc1ccc(C(=O)Nc2cccc(NC(=O)c3cccs3)c2)cc1[N+](=O)[O-],0.6%,6.5,18.4µM*,2.5,?,-25.4
CCOc1ccc2nc(N3CCN(C(=O)c4ccco4)CC3)sc2c1,-3.6%,·,18.4µM*,7.9,?,·
CCOc1ccc(CCNc2ncnc3onc(-c4ccc(Cl)cc4)c23)cc1,-7.7%,·,8.2µM*,0.7,9.2µM*,·
CCOc1ccc(NCc2cccn2-c2nnc(N3CCC(C(=O)NCCc4ccc(OC)c(OC)c4)CC3)s2)cc1,-1.8%,·,10.3µM*,-10.0,?,·
Cc1ccc(C(C)C)c(OCCCN(C)Cc2ccccc2)c1,2.4%,-61.4*,23.1µM*,-14.2,16.4µM*,-21.2
O=C(CCc1nnc(Cc2c[nH]c3ccccc23)o1)NCC1CC12CCCCC2 (configuration not stated),·,?,25.9µM*,-11.8,?,-4.9
Cc1c(C(=O)N(C)C)sc2c1c(=O)n(-c1ccc(Cl)cc1)c(=O)n2CC(=O)C(C)(C)C,-0.2%,·,?,8.5,-18.6%,·
CCc1ccc(-c2nc(CS(=O)CC(=O)NC3CCCCCC3)c(C)o2)cc1 (configuration not stated),-6.2%,-15.4,-17.6%,-13.8,-20.9%,7.3
CCNc1nc(C)c2cc(Br)c(=O)n(CC)c2n1,?,44.0,2.91µM*,11.9,3.66µM*,-2.0
CC1(C)CC2CC(C)(CN2C(=S)Nc2ccccc2)C1 (configuration not stated),-0.3%,12.5,?,-3.0,?,2.4
CCC1CN(CC(=O)NC(c2ccccn2)C(F)(F)F)Cc2cc(OC)ccc2O1 (configuration not stated),·,·,-18.5%,·,-4.7%[9.04 µM],·
SMILES,ClpP mod,DRD3 antagonist,DT40 TDP1 no CPT,D3 ag,DT40 TDP1 CPT,IL-1B inflam inh
COc1cccc(N2CC(NC(=O)/C=C\c3ccc4c(c3)OCO4)CC2=O)c1 (configuration not stated),4.1%,·,-27.6%,-7.9,-15.4%,·
COc1ccccc1CNc1nc(NCCOc2ccccc2)c2sccc2n1,?,3.5,5.8µM*,0.9,5.8µM*,-92.5*
CCOC(=O)c1ccc(NC(=O)CC2C(=O)N(c3ccc(F)cc3)C(=O)N2Cc2ccc(C)cc2)cc1 (configuration not stated),-4.7%,·,?,-2.7,16.4µM*,·
CCN(CC)CCN(C(=O)/C=C/c1cccs1)c1nc2ccc(C)cc2s1,-1.6%,-27.7,6.51µM*,10.5,?,4.8
Cc1c(C(=O)Nc2ccc(F)cc2)oc2ccc(S(=O)(=O)N3CCC4(CC3)OCCO4)cc12,-6.0%,28.6,22.4µM*,64.7*,15.8µM*,0.0
CCCN1C(=O)c2[nH]nc(-c3cccc(OC)c3)c2C1c1ccccn1 (configuration not stated),-11.2%,·,20.6µM*,3.7,?,·
Fc1ccc(Nc2ncnc3onc(-c4ccc(Cl)cc4)c23)cc1Cl,?,·,18.4µM*,13.3,?,·
Cc1cc2n(n1)C(c1ccc(N(C)C)cc1)Nc1ccccc1-2 (configuration not stated),-26.6%,4.7,?,-1.3,-19.0%,-11.6
O=C(Nc1ccc(-n2nncc2-c2ccccc2)cc1)c1ccccc1,3.3%,·,-25.2%,·,6.9%,·
Cc1ccc(NC(=O)CSc2nc(N)cc(=O)[nH]2)cc1S(=O)(=O)N1CCCCCC1,·,9.1,-1.9%,-6.1,8.3%,19.8
CC(C)c1ccc(OCC(=O)Nc2c3c(nn2C(C)(C)C)CS(=O)(=O)C3)cc1,-2.0%,-2.0,?,-3.9,11.6µM*,-11.9
Cc1ccc(NC(=O)C2CC(=O)N(CCc3ccccc3)C2)c(C)c1 (configuration not stated),·,2.9,-12.8%,4.8,-4.6%,-3.4
O=C(CCC(=O)OCC(=O)c1ccc([N+](=O)[O-])cc1)Nc1ccccc1Cl,-0.4%,5.8,?,-9.9,18.4µM*,4.5
Cc1ncc(CO)c(/C=N/Nc2ccc(C(F)(F)F)cn2)c1O,·,-73.7*,3.66µM*,-22.7,4.11µM*,62.7
COc1ccc(CN2CCC2(C)C(=O)Nc2cccc(NS(C)(=O)=O)c2)c2ccccc12 (configuration not stated),-9.5%,-8.4,?,-4.1,?,-3.9
CCCC(=O)Nc1ccc(C(=O)NNC(=O)c2cccc([N+](=O)[O-])c2)cc1,·,-3.0,-9.6%,-2.6,-3.9%,-3.3
